Assay outcomes from PubChem.
LMP1 NFkB inh = Epstein-Barr LMP1 NF-kappaB reporter inhibition. LMP1-induced NF-kappaB luciferase reporter cells, luminescence. inhibition, % at 12.5 µM. 350,000 tested, 0.69% active. AID 504558; in the data active means inhibition above about 41%; inconclusive means no clear call, values can overlap the other calls;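 further: 0% = neutral control wells and 100% = reference inhibitor control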
EWS-Fli inh = inhibitors of EWS/Fli oncoprotein transcriptional activity; A673 NR0B1-luciferase reporter, viability-normalised; inhibition, % at 12.6 µM; 350,000 tested, 0.67% active; AID 651661;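 active means mean inhibition of at least 50% after viability correction, with every replicate also passing that limit; inconclusive means mean reaches 50% but only one of two replicates passes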;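 further: firefly luciferase signal divided by Alamar Blue viability fluorescence both relative to DMSO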
LGR2 antag = inhibitors of bursicon-induced Drosophila LGR2 receptor cAMP signaling. inhibition, % at 9.99 µM. HEK293 LGR2, CRE-luciferase, bursicon-stimulated, 4 h. 380,000 tested, 0.35% active;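 active means drop in luminescence signal, shown as inhibition above about 50% in the replicate tests, limit read from the data, passing the limit was not always enough; inconclusive means probably only some replicates passing the limit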;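 further: agonist challenge used bursicon conditioned medium at about half maximal strength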
TWEAK-Fn14 inh = TWEAK-Fn14 signaling inhibition; 360,000 tested, 2% active; AID 1159606; inhibition, % at 10 µM; TWEAK-stimulated Fn14 reporter cells, luciferase luminescence, 8 h; in the data active means inhibition above about 50%
TROY NFkB inh = TROY signaling inhibition | Q293 LMP1-TROYcd NF-kB luciferase reporter, 4 h | inhibition, % at 10 µM | 360,000 tested, 0.98% active;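 active means compounds whose plate-normalised and pattern-corrected inhibition of the luciferase reporter signal at the single screening dose is 50% or more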
* hit, by the source's call. Sampled rows, rich in hits. Any-hit rate of the full collection: about 2.5%.

`Cc1ccc(NS(=O)(=O)c2cc(NC(=O)c3ccc4c(c3)NC(=O)CS4)ccc2Cl)c(C)c1` gave LMP1 NFkB inh 6.7, EWS-Fli inh -1.4, LGR2 antag 3.3, TWEAK-Fn14 inh 66.3* and TROY NFkB inh 48.6.
CCN(CC)C(=O)Oc1ccc(Cl)c2cccnc12 was read as LMP1 NFkB inh -0.7, EWS-Fli inh 0.2, LGR2 antag -0.7, TWEAK-Fn14 inh -8.3 and TROY NFkB inh 7.7.
For O=C(NCC[C@H]1CC[C@H](NC(=O)c2cnccn2)[C@H](CO)O1)Nc1ccc(Cl)cc1 the results were EWS-Fli inh -41.4 and LGR2 antag -19.1.
Nc1ccc2c(c1)C(=O)CCC2 was read as LMP1 NFkB inh -3.9, EWS-Fli inh 19.0, TWEAK-Fn14 inh 54.8* and TROY NFkB inh 73.9*.
For O=C(c1cccnc1)N1CC2(C1)[C@@H](c1ccccc1)[C@H](CO)N2Cc1cccnc1 the results were EWS-Fli inh 6.8 and LGR2 antag -14.3.
`Cc1ccc(OCc2nc(-c3ccccn3)no2)c(Br)c1` gave LMP1 NFkB inh 38.1, TWEAK-Fn14 inh 84.8* and TROY NFkB inh 36.4.
`CN(C)CCCNc1nc(-c2ccccc2)nc2ccccc12` gave LMP1 NFkB inh -8.5, EWS-Fli inh -10.1, LGR2 antag -12.8, TWEAK-Fn14 inh 10.8 and TROY NFkB inh -8.6.
`N#C[C@@H]1[C@H](c2ccc(C#CC3CCCCC3)cc2)[C@@H](CO)N1C(=O)c1cccc(F)c1` gave EWS-Fli inh 35.5 and LGR2 antag 64.8*.
`COc1ccc(C2CC3(O)CC(C#N)(C(=O)N3)C2(C#N)C#N)cc1` (configuration not stated) gave LMP1 NFkB inh -3.7, EWS-Fli inh 14.0, LGR2 antag -4.0, TWEAK-Fn14 inh 91.1* and TROY NFkB inh 82.0*.
For COc1ccc(C2NC(=O)NC(C)=C2C(=O)OC2CCCCC2)cc1 (configuration not stated) the results were LMP1 NFkB inh -3.9, EWS-Fli inh -2.1, LGR2 antag 6.6, TWEAK-Fn14 inh -5.3 and TROY NFkB inh 6.0.
Screening COc1ccc(C(=O)N(C)Cc2cnn(Cc3ccccc3)c2)cc1S(=O)(=O)N1CCOCC1 returned LMP1 NFkB inh -8.1, EWS-Fli inh 61.7*, LGR2 antag -10.4, TWEAK-Fn14 inh 12.4 and TROY NFkB inh 4.4.
For O=C(CC(F)(F)F)N1C[C@@H]2[C@H](c3ccccc31)[C@H](CO)N2CC1CCOCC1 the results were EWS-Fli inh 1.1 and LGR2 antag 0.7.
O=C(Nc1nc(-c2ccco2)c(-c2ccco2)s1)C1CC(=O)N(c2ccc3c(c2)OCCO3)C1 (configuration not stated) was read as LMP1 NFkB inh 11.0, TWEAK-Fn14 inh 80.5* and TROY NFkB inh 29.4.
For C[C@H]1CN([C@@H](C)CO)C(=O)CCCn2cc(nn2)CO[C@@H]1CN(C)C(=O)CCC(F)(F)F the results were LMP1 NFkB inh 3.7, EWS-Fli inh -14.5, LGR2 antag -3.5, TWEAK-Fn14 inh 88.5* and TROY NFkB inh -4.8.
COc1ccc(C(=O)c2[nH]c(N)c(C(=O)NCCc3c[nH]c4ccccc34)c2-c2c(F)cccc2Cl)cc1 was read as EWS-Fli inh -5.2, LGR2 antag 25.9, TWEAK-Fn14 inh 54.5* and TROY NFkB inh 22.9.
Screening O=C(N/N=C/c1ccc2ncccc2c1)c1cc(-c2cccs2)nc2ccccc12 returned LMP1 NFkB inh -0.8, EWS-Fli inh -7.7, LGR2 antag -14.4, TWEAK-Fn14 inh 10.2 and TROY NFkB inh -24.0.
Screening CS(=O)(=O)N1CC(=O)N2[C@H](CO)[C@@H](c3ccc(C#CC4CCCC4)cc3)[C@H]2C1 returned EWS-Fli inh 8.2 and LGR2 antag -1.5.
Screening Cc1ccc(S(=O)(=O)Cc2ccc(C(=O)N3CCN(c4cc(C)ccc4C)CC3)o2)cc1 returned LMP1 NFkB inh -4.2, TWEAK-Fn14 inh 29.0 and TROY NFkB inh 10.8.
`COC(=O)c1cc(C(=O)c2ccc(C(C)(C)C)cc2)c[nH]1` gave LMP1 NFkB inh -26.2, EWS-Fli inh -94.8, LGR2 antag -54.4, TWEAK-Fn14 inh 6.1 and TROY NFkB inh -10.3.
`CNC[C@@H]1Oc2c(NS(=O)(=O)c3cn(C)cn3)cccc2C(=O)N([C@@H](C)CO)C[C@@H]1C` gave EWS-Fli inh -5.1 and LGR2 antag -7.1.
Screening N#C[C@H]1[C@H](c2ccc(C#Cc3ccccc3F)cc2)[C@H](CO)N1C(=O)C1CCC1 returned EWS-Fli inh 65.6* and LGR2 antag 101.8*.
`CS(=O)(=O)Nc1ccc2c(c1)[C@@H]1C[C@@H](CC(=O)N3CCOCC3)O[C@H](CO)[C@@H]1O2` gave EWS-Fli inh -16.5 and LGR2 antag 2.0.
`O=C(C[C@H]1C[C@H](C(=O)N2CCCCC2)[C@@]2(CCc3ccccc3)c3[nH]c4ccc(Cl)cc4c3CCN2C1=O)NCCc1ccccn1` gave LMP1 NFkB inh 20.1, TWEAK-Fn14 inh 68.7* and TROY NFkB inh 63.0*.
CCOC(=O)N1CCN(C(=O)c2ccc3c(c2)N(C)C(=O)/C(=C\c2ccc(OCC)c(OC)c2)S3)CC1 was read as LMP1 NFkB inh 25.5, EWS-Fli inh 9.2, LGR2 antag -19.4, TWEAK-Fn14 inh 17.6 and TROY NFkB inh 29.5.
`COc1ccccc1CNc1nc2cc(-c3ccc(OC)c(OC)c3)sc2c(=O)n1C` gave EWS-Fli inh 11.5, LGR2 antag -4.5, TWEAK-Fn14 inh 77.0* and TROY NFkB inh 43.5.
Screening CN(C)S(=O)(=O)c1ccc(C(=O)Nc2nc(-c3cccs3)cs2)cc1 returned LMP1 NFkB inh -2.9, EWS-Fli inh -1.5, LGR2 antag -15.7, TWEAK-Fn14 inh 55.9* and TROY NFkB inh 54.7*.
For Cc1noc(C)c1NC(=O)Nc1cccc2c1O[C@@H](CN(C)S(C)(=O)=O)[C@@H](C)CN([C@H](C)CO)C2=O the results were EWS-Fli inh -4.7 and LGR2 antag 7.5.
`Cc1ccc(C)c(NC(=O)c2ccccc2NS(=O)(=O)c2cc([N+](=O)[O-])ccc2C)c1` gave LMP1 NFkB inh 30.7, EWS-Fli inh 7.1, LGR2 antag 29.8, TWEAK-Fn14 inh 58.0* and TROY NFkB inh 54.6*.
Screening O=C(Nc1nc(-c2cc(F)ccc2F)cs1)C1=NN(c2ccccc2)C(=O)CC1 returned LMP1 NFkB inh -6.7, EWS-Fli inh 3.7, LGR2 antag 22.7, TWEAK-Fn14 inh 34.1 and TROY NFkB inh 11.6.
Cc1onc(-c2c(F)cccc2Cl)c1C(=O)OCC(=O)c1c[nH]c2ccccc12 was read as LMP1 NFkB inh 0.9, EWS-Fli inh 7.4, LGR2 antag -2.5, TWEAK-Fn14 inh 58.2* and TROY NFkB inh 28.3.
C/C=C/c1cnc2c(c1)C(=O)N([C@@H](C)CO)C[C@H](C)[C@H](CN(C)Cc1ccc(F)cc1)O2 was read as EWS-Fli inh -1.4 and LGR2 antag 4.9.
`Cc1cc(N/N=C/c2ccc(O)cc2O)nc(-c2ccccc2O)n1` gave LMP1 NFkB inh -1.9, TWEAK-Fn14 inh 65.4* and TROY NFkB inh 19.8.
`COC(=O)c1ccc(NC(=O)c2nc(S(=O)(=O)Cc3cccc(C)c3)ncc2Cl)cc1` gave LMP1 NFkB inh 19.6, LGR2 antag 6.2, TWEAK-Fn14 inh 71.6* and TROY NFkB inh 75.9*.
Screening Cc1ccc(C(=O)Oc2ccccc2N2CCOCC2)cc1 returned LMP1 NFkB inh 10.1, EWS-Fli inh 5.9, LGR2 antag 7.9, TWEAK-Fn14 inh 30.6 and TROY NFkB inh -13.7.
For C[C@@H]1CN([C@H](C)CO)C(=O)c2cc(NS(=O)(=O)c3cn(C)cn3)ccc2O[C@H]1CN(C)C(=O)NC1CCCCC1 the results were EWS-Fli inh -2.3 and LGR2 antag 3.6.
